Compounds with a hit are over-represented: about 21% of the library has one in this group of screens.
Pf growth 48h = P. falciparum growth inhibition at 48 hours (one generation). P. falciparum luciferase growth in erythrocytes, 48 h. 310,000 compounds, 5.9% hits. AID 504832. Potency, µM (titrated, usually from 28.7 µM), most hits filed as inhibitors
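Cell-based growth assay: transgenic P. falciparum expressing firefly luciferase, cultured in red cells within RPMI 1640 containing 0.5% w/v Albumax, 24 mM bicarbonate and gentamycin. A drop in luciferase activity indicates inhibition.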
Cycloheximide cs = affects cycloheximide protein synthesis inhibition readout, counter-screen. max response, %. AID 2314. 300,000 compounds, 12% hits. cell reporter, cycloheximide protein synthesis inhibition counterscreen; in the data active = max response mostly above about 13%, no sharp cut-off; inactive = mostly below about 14%; note: read at 38.3 µM for the half of the compounds with a filed dose
Pf growth 96h = P. falciparum growth inhibition at 96 hour, primary screen for plastid delayed-death inhibitors; AID 504834; Potency, µM (doses to about 28.7 µM), most hits filed as inhibitors; P. falciparum luciferase reporter growth, 96 h; 320,000 compounds, 6.9% hits
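Compounds incubated with erythrocytes infected by luciferase-expressing P. falciparum (2% hematocrit, 0.05% parasitemia final) for 96 hours, 37 C in 5% CO2. Growth inhibition scored as decreased luciferase luminescence.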
Shiga toxin inh = blocks Shiga toxin action in Vero cells | Vero cells, Shiga toxin protein synthesis inhibition reporter | inhibition, % at 38.7 µM | 290,000 compounds, 9.2% hits | AID 2315; in the data active = inhibition mostly above about 28%, no sharp cut-off; inactive = mostly below about 43%
Each line names hits and unclear results; the compound was inactive in the other large screens. Unless noted, calls come from the whole dose curve; as a rule, active = well fitted inhibition curve with a large enough effect; inconclusive = small, poorly fitted or top-dose-only effect, or another doubt; inactive = no such curve, though single readings can be large or run the other way.

CCOC(=O)N1CCN(C(=O)C2CCN(S(=O)(=O)c3cc(Cl)ccc3Cl)CC2)CC1	Pf growth 48h 7.38µM
CN(CC(=O)Nc1ccc(F)c(F)c1F)C(=O)C1CCN(C(=O)Nc2ccccc2)CC1	Pf growth 48h inconclusive (no result: Cycloheximide cs, Shiga toxin inh)
CCOC(=O)c1sc(Nc2ccccc2)nc1C	Cycloheximide cs 51.8, Shiga toxin inh 55.8 (no result: Pf growth 48h)
COc1ccc(-c2csc(N(CCCN(C)C)C(=O)c3ccc(Br)cc3)n2)cc1	Pf growth 48h inconclusive, Pf growth 96h inconclusive (no result: Shiga toxin inh)
CC(=O)NCCc1ccc(S(=O)(=O)N2CCN(c3nc(-c4ccccc4)c(C)s3)CC2)cc1	Pf growth 48h 3.7µM, Pf growth 96h 4.1µM
CN1/C(=C\C(=O)Nc2ccc(F)cc2)C(C)(C)c2ccccc21	Pf growth 48h 5.2µM, Pf growth 96h inconclusive
COc1ccccc1C(=O)COC(=O)c1ccc(Cl)nc1	Pf growth 48h inconclusive (no result: Cycloheximide cs, Shiga toxin inh)
CCc1ccc(C(=O)N/N=C(\C)c2ccncc2)s1	Cycloheximide cs 37, Pf growth 96h inconclusive, Shiga toxin inh 70
O=C1COc2ccc(C(=O)CSc3nc4ccccc4c(=O)n3-c3ccc(Cl)c(Cl)c3)cc2N1	Pf growth 48h 10µM, Pf growth 96h inconclusive
Cc1ccc(NC(=O)CN2CCc3ccccc3C2)cc1S(=O)(=O)N1CCOCC1	Pf growth 96h inconclusive
O=C(Nc1ccc(N2CCN(C(=O)c3ccccc3)CC2)cc1)c1cccnc1	none
O=C(COC(=O)c1ccccn1)NCc1cccs1	none (no result: Cycloheximide cs, Shiga toxin inh)
CN(C(=O)CNC(=O)c1ccc(Br)o1)C1CCCCC1	Cycloheximide cs 21, Pf growth 96h inconclusive, Shiga toxin inh 78
Cc1cccc(-n2c(SCC(=O)NCc3ccco3)nnc2-c2ccco2)c1	Pf growth 48h inconclusive, Pf growth 96h 5.2µM
CN(c1nc2nonc2nc1NC1CC1)C1CCOC1 (configuration not stated)	Pf growth 48h inconclusive
Cc1cc(C(=O)NNC(=O)Nc2ccc(Cl)cc2)no1	none
O=C(Oc1ccc(Cl)c2cccnc12)c1ccco1	Pf growth 48h 12µM
COc1ccc(CNC(=O)c2csc(Cc3ccccc3)n2)cc1	Cycloheximide cs 21, Shiga toxin inh 64
CC(=O)Nc1ccc(NC(=O)c2ccc(-c3ccccc3Cl)o2)cc1	none (no result: Cycloheximide cs, Shiga toxin inh)
COc1ccc(NC=O)c(C(=O)CCNC(C)=O)c1	none (no result: Pf growth 48h, Pf growth 96h)
C=C[C@H]1CN2CC[C@H]1C[C@H]2[C@H](O)c1ccnc2ccccc12	Pf growth 48h 0.15µM, Pf growth 96h inconclusive (no result: Cycloheximide cs, Shiga toxin inh)
CCOC(=O)CN(C(=O)CSc1nnc2c(n1)[nH]c1ccc(F)cc12)c1ccccc1	Pf growth 48h 13µM
CSc1nc2cc(Oc3cccc(Cl)c3Cl)c(Cl)cc2[nH]1	Pf growth 48h 6.7µM, Pf growth 96h 12µM
CCCCCCSc1ccc([C@H]2N[C@@](C)(C(=O)OC)[C@H]3C(=O)N(C)C(=O)[C@@H]23)cc1	Pf growth 48h 14.7µM, Pf growth 96h inconclusive (no result: Cycloheximide cs, Shiga toxin inh)
CCCNC(=O)CCn1nc(-c2ccc(C)cc2)c2ccccc2c1=O	none
O=C(Nc1ccccc1C(F)(F)F)c1ncn[nH]1	none
O=C(CSC1=NS(=O)(=O)c2ccccc2N1)Nc1nccs1	Pf growth 48h inconclusive (no result: Cycloheximide cs, Shiga toxin inh)
O=C(c1ccc(COc2ccccc2Br)cc1)N1CCCCCC1	Pf growth 48h inconclusive, Cycloheximide cs 31, Shiga toxin inh 60
Oc1c(C(Nc2cccc(C(F)(F)F)c2)c2cccnc2)ccc2cccnc12 (configuration not stated)	Pf growth 48h 9.3µM, Pf growth 96h 3.7µM
O=C(O)CCC(=O)Nc1ccc(-n2ccc(C(F)(F)F)n2)cc1	Pf growth 48h 1.7µM, Cycloheximide cs 25, Shiga toxin inh 42
CNC(=O)c1ccc(-n2nc(C)cc2-c2ccccc2)cc1	Pf growth 48h 1.7µM, Pf growth 96h inconclusive
Nc1c(C(=O)N2CCCC2)sc2nc3c(cc12)CCCCCC3	Cycloheximide cs 44, Shiga toxin inh 103
COc1ccc(-c2noc(-c3ccccc3Cl)n2)cc1OC	Cycloheximide cs 56.1, Shiga toxin inh 65.1 (no result: Pf growth 96h)
CCOC(=O)c1[nH]c(C)c(C(=O)OCCOc2cccc(C)c2)c1C	Pf growth 48h 7.4µM, Cycloheximide cs 22, Pf growth 96h 2.6µM
Cc1ccc(-c2cc(-c3ccc4c(c3)OCO4)c(C#N)c(N)n2)o1	Pf growth 48h inconclusive (no result: Pf growth 96h)
O=C(O)CCCC(=O)N1CCN(c2nc(-c3ccccc3Cl)c3cc(Br)ccc3n2)CC1	none
Cc1ccc(-n2nc(C)c3c2OC(N)=C(C#N)C3c2ccncc2)cc1 (configuration not stated)	Pf growth 96h 0.522µM
COc1ccc(-c2sc3ccc(N4CCOCC4)cc3c2C#CC(C)(C)O)cc1	Pf growth 48h inconclusive, Pf growth 96h 2.6µM (no result: Cycloheximide cs, Shiga toxin inh)
CCOC(=O)c1c(N)n(C2CC(C)(C)NC(C)(C)C2)c2nc3ccccc3nc12	Pf growth 48h 10.4µM, Pf growth 96h 9.28µM
O=S(=O)(Nc1ccc(Br)cn1)c1ccc2ccccc2c1	none
CCN(CCNC(=O)c1ccc(CSc2nc3ccncc3[nH]2)cc1)c1ccccc1	Pf growth 48h 10.4µM
Cc1ccccc1S(=O)(=O)NCc1ccc(N2CCN(C)CC2)cc1	none
COc1ccccc1NS(=O)(=O)c1cc(NC(=O)c2cc[n+]([O-])cc2)ccc1N1CCCC1	Pf growth 48h inconclusive, Pf growth 96h inconclusive
O=C(Cc1ccc(Nc2nc3ccc(Br)cc3[nH]2)cc1)NCCc1cccs1	Pf growth 48h 1.9µM, Cycloheximide cs 15, Pf growth 96h 3.3µM
CCCCOc1ccc(C(=O)N2CCCCCC2)cc1	Cycloheximide cs 28, Shiga toxin inh active
CN(C)c1ccc(CNc2ccc3c(c2)ncn3C(C)(C)C)cc1	Cycloheximide cs 28, Shiga toxin inh 58
COc1ccc2c(c1)Cc1sc(NC(=O)c3ccco3)nc1-2	Cycloheximide cs 74.4, Pf growth 96h inconclusive, Shiga toxin inh 61.7
N=C(N)N1CCN(Cc2ccccc2)CC1	Pf growth 96h inconclusive
Cc1ccc(NC(=S)NNC(=O)CSc2nc3ccccc3c(=O)n2-c2ccc(C)cc2)cc1	Pf growth 48h inconclusive, Pf growth 96h inconclusive
O=C(CSc1nnc(NC(=O)c2ccco2)s1)NC1CCCC1	Pf growth 48h inconclusive, Pf growth 96h inconclusive
Cc1ccnc(NCn2nnc3ccccc32)c1	Pf growth 48h inconclusive
O=C1C=C(O)c2c(O)cccc2C1=O	none
COc1cccc(C2=NOC(C(=O)Nc3cccc(C(C)=O)c3)C2)c1 (configuration not stated)	none
COc1ccc(-c2ccnc3c(C(=O)O)cnn23)cc1	none
COc1cccc(-c2nnc(SCc3nc4ccccc4s3)n2C)c1	Cycloheximide cs 23.8, Pf growth 96h inconclusive (no result: Pf growth 48h)
Cc1cc(=O)oc2c(C)c(OCC(=O)N3CCN(c4cccc(Cl)c4)CC3)ccc12	none
Cc1nnc(SCc2nnc(-c3ccccc3Br)o2)s1	Cycloheximide cs 23.8, Pf growth 96h inconclusive
CCOc1cc2[nH]c(=O)n(CCCCC(=O)N3CCCCCC3)c(=O)c2cc1OCC	Pf growth 48h 5.2µM
CCN(CC)S(=O)(=O)c1ccc(N2CCCCC2)c(NC(=O)/C=C/c2ccc(OC)c(OC)c2)c1	Pf growth 48h 9.28µM, Pf growth 96h 10.4µM
CC(=O)NC(c1cccc([N+](=O)[O-])c1)c1ccc2cccnc2c1O (configuration not stated)	none
COc1ccc(C2CC(C(F)(F)F)n3nc(CO)c(Cl)c3N2)cc1OC (configuration not stated)	Pf growth 96h 7.4µM
Cc1ccc(S(=O)(=O)N(C)c2c(C)ccc(S(N)(=O)=O)c2C)cc1	none
COC(=O)c1ccc(NC(=S)NCC2CC2)cc1	Cycloheximide cs 63, Shiga toxin inh 97

Screens as filed in PubChem.
